# Records with an inconclusive call do not appear. A number with no mark means an inactive call. Active and inactive are the calls of the source. Calls follow the shape of the dose curve; as a rule, active = well fitted curve in the direction sought with a large enough effect; inconclusive = small, poorly fitted or top-dose-only effect, or another doubt; inactive = no such curve, though single readings can be large; an effect the other way counts as inactive or inconclusive.
# How the values were obtained:
# [1] = BET inhibitor-based combinations targeting novel dependencies in MECOM-rearranged (r) AML: SET-2 cell line (AID 2202231); settings: SET-2 AML cells viability, CellTiter-Glo luminescence, 48 h; viability: stronger effect = lower value, concentration not given here; also: nearly all actives have a fitted effect of over 35% in size;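 as to viability: plate controls were DMSO treated cells for no effect and wells without cells for full effect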
# Summary of the method: (§1)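 500 cells/well; 11-pt dose curve; 48 h, standard incubator; CellTiter-Glo luminescence after 15 min RT; DMSO/empty-well normalization; AUC plus Z-AUC (mean-centered within each line).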
# [2] = BET inhibitor-based combinations targeting novel dependencies in MECOM-rearranged (r) AML: MV-4-11 cell line (AID 2202233); also: nearly all actives have a fitted effect of over 45% in size
# Summary of the method: (§2)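 Cells were plated at 500 per well and exposed to each drug across an 11-point dose range for 48 hr at standard incubator conditions. Viability was read by CellTiter-Glo luminescence, and activity was expressed as AUC and per-cell-line Z-transformed AUC.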
# [3] = BET inhibitor-based combinations targeting novel dependencies in MECOM-rearranged (r) AML: UCSD-AML1 cell line (AID 2202235); also: nearly all actives have a fitted effect of over 40% in size
# Summary of the method: as §2
# [4] = BET inhibitor-based combinations targeting novel dependencies in MECOM-rearranged (r) AML: AML-191 cell line (AID 2202236; also: nearly all actives have a fitted effect of over 35% in size)
# Summary of the method: as §1
# [5] = BET inhibitor-based combinations targeting novel dependencies in MECOM-rearranged (r) AML: AML-194 cell line (AID 2202237; also: nearly all actives have a fitted effect of over 40% in size)
# Summary of the method: as §1
# [6] = BET inhibitor-based combinations targeting novel dependencies in MECOM-rearranged (r) AML: HNT-34 cell line (AID 2202234); also: nearly all actives have a fitted effect of over 35% in size
# Summary of the method: as §2
# [7] = BET inhibitor-based combinations targeting novel dependencies in MECOM-rearranged (r) AML: OCI-AML3 cell line (AID 2202232); settings: Potency: OCI-AML3 viability; also: nearly all actives have a fitted effect of over 35% in size
# Summary of the method: as §1
# Potency is read from the fitted curve at half-maximal effect.
structure (smiles),measurement,setting,value
Fc1ccc(-c2csc3ncnc(NCc4ccc5c(c4)OCO5)c23)cc1,Potency,[1],5.9 µM (active)
same,Potency,[2],20.9 µM (active)
same,Potency,[3],20.9 µM (active)
C=CCc1cccc(/C=N/NC(=O)CN2CCN(Cc3ccccc3)CC2)c1O,Potency,[1],20.9 µM (active)
same,Potency,[2],16.6 µM (active)
same,Potency,[3],23.5 µM (active)
same,Potency,[4],8.33 µM (active)
same,Potency,[5],14.8 µM (active)
COc1cc(C)c(/C=C/C(C)=C/C=C/C(C)=C/C(=O)O)c(C)c1C,viability,[1],101%
same,Potency,[2],5.9 µM (active)
same,Potency,[3],inactive
same,Potency,[4],1.86 µM (active)
same,Potency,[5],inactive
COc1ccc(/C=C\c2cc(OC)c(OC)c(OC)c2)cc1O,Potency,[1],0.0148 µM (active)
same,Potency,[2],0.0132 µM (active)
same,Potency,[3],0.0118 µM (active)
same,Potency,[4],0.0132 µM (active)
CNC(=O)Cn1cc(-c2ccc3c(c2)C(F)CC32NC(=O)N(CC(=O)N(Cc3ccc(F)cc3)C(C)C(F)(F)F)C2=O)cn1 (stereo unspecified),Potency,[1],3.72 µM (active)
same,Potency,[6],0.0833 µM (active)
same,Potency,[3],0.148 µM (active)
C[C@H](NC(=O)[C@H]1NCC[C@@H]1O)c1ccc(-c2noc(CCC3CCCC3)n2)cc1,outcome,[1],inactive; activator; fitted 0.0033 uM
same,Potency,[2],inactive
same,Potency,[3],inactive
same,Potency,[4],20.9 µM (active)
same,Potency,[5],inactive
C[C@H](Nc1nc(N[C@H](C)C(F)(F)F)nc(-c2cccc(Cl)n2)n1)C(F)(F)F,viability,[1],120%
same,Potency,[6],inactive
same,Potency,[3],inactive
same,Potency,[4],inactive
same,Potency,[5],inactive
CC(c1cc2ccccc2s1)N(O)C(N)=O (stereo unspecified),viability,[1],106%
same,Potency,[2],inactive
same,Potency,[3],inactive
same,Potency,[4],inactive
same,Potency,[5],inactive
CC[C@H](CO)Nc1nc(NCc2ccccc2)c2ncn(C(C)C)c2n1,Potency,[1],26.3 µM (active)
same,Potency,[2],20.9 µM (active)
same,Potency,[3],26.3 µM (active)
same,Potency,[4],23.5 µM (active)
CC(=O)CC(c1ccccc1)c1c(O)c2ccccc2oc1=O (stereo unspecified),viability,[1],107%
same,Potency,[6],inactive
same,Potency,[3],inactive
same,Potency,[4],inactive
same,Potency,[5],inactive
Cc1cc(Nc2cc(N)ncn2)c(=O)n2c1C(=O)NC21CCCCC1,viability,[1],117%
same,Potency,[2],8.11 µM (active)
same,Potency,[3],inactive
same,Potency,[5],inactive
CCN(C)S(=O)(=O)Nc1ccc(F)c(C(=O)c2c[nH]c3ncc(-c4cnc(C5CC5)nc4)cc23)c1F,Potency,[1],18.6 µM (active)
same,Potency,[6],4.17 µM (active)
same,Potency,[3],20.9 µM (active)
same,Potency,[4],16.6 µM (active)
O=C1NC(=O)/C(=C\c2ccc(-c3ccc(F)cc3)o2)S1,Potency,[1],20.9 µM (active)
same,Potency,[2],inactive
same,Potency,[5],inactive
CC(C)(C)S(=O)(=O)c1ccc2nccc(Nc3n[nH]c4ccc(F)cc34)c2c1,viability,[1],104%
same,Potency,[6],inactive
same,Potency,[3],0.0012 µM (active)
same,Potency,[4],10.5 µM (active)
same,Potency,[5],inactive
CC(C)(O)[C@H]1CC[C@@](C)([C@H]2[C@@H](O)C[C@@]3(C)[C@@H]4C[C@H](O[C@@H]5O[C@H](CO)[C@@H](O)[C@H](O)[C@H]5O)[C@H]5C(C)(C)[C@@H](O[C@@H]6OC[C@@H](O)[C@H](O)[C@H]6O)CC[C@@]56C[C@@]46CC[C@]23C)O1,viability,[1],118%
same,Potency,[2],inactive
same,Potency,[3],inactive
same,Potency,[4],inactive
same,Potency,[5],inactive
O=C1OC(COc2ccccc2[N+](=O)[O-])CC1Cc1ccccc1 (stereo unspecified),viability,[1],112%
same,Potency,[6],inactive
same,Potency,[3],inactive
same,Potency,[4],inactive
same,Potency,[5],inactive
Cc1ccc2cc(-c3c(C)ccc(C(=O)c4c(-c5ccccc5)n(C)n(-c5ccccc5)c4=O)c3N)ccc2n1,viability,[1],92.3%
same,Potency,[2],inactive
same,Potency,[4],inactive
same,Potency,[5],inactive
O=C1S/C(=C\c2ccc(OCc3cccc(B(O)O)c3)cc2)C(=O)N1Cc1ccc(F)cc1,viability,[1],87.6%
same,Potency,[2],18.6 µM (active)
same,Potency,[3],inactive
same,Potency,[4],18.6 µM (active)
same,Potency,[5],inactive
CC1=C(/C=C/C(C)=C/C=C/C(C)=C/C=C/C=C(C)/C=C/C=C(C)/C=C/C2=C(C)CCCC2(C)C)C(C)(C)CCC1,viability,[1],103%
same,Potency,[2],23.5 µM (active)
same,Potency,[3],inactive
same,Potency,[4],inactive
same,Potency,[5],inactive
C[C@@]12O[C@@H](C[C@]1(O)CO)n1c3ccccc3c3c4c(c5c6ccccc6n2c5c31)CNC4=O,Potency,[1],0.417 µM (active)
same,Potency,[2],0.0118 µM (active)
same,Potency,[3],0.118 µM (active)
same,Potency,[4],0.0525 µM (active)
NC1=N[C@@]2(c3cc(NC(=O)c4ccc(F)cn4)ccc3F)COC[C@H]2CS1,viability,[1],112%
same,Potency,[6],inactive
same,Potency,[3],inactive
same,Potency,[4],inactive
same,Potency,[5],inactive
CC(C)n1ncnc1-c1cn2c(n1)-c1ccc(O[C@@H](C)C(N)=O)cc1OCC2,viability,[1],99%
same,Potency,[6],18.6 µM (active)
same,Potency,[3],5.25 µM (active)
FC(F)(F)c1ccc(CNc2ccc(Cc3c[nH]c4ncc(Cl)cc34)cn2)cn1,viability,[1],110%
same,Potency,[2],0.934 µM (active)
same,Potency,[3],inactive
same,Potency,[5],inactive
O=C1OC2(CCC(C(=O)Nc3ccn(-c4ccccc4F)n3)CC2)c2cnccc21 (stereo unspecified),viability,[1],90.4%
same,Potency,[2],3.32 µM (active)
same,Potency,[3],inactive
same,Potency,[4],18.6 µM (active)
CCn1c(=O)c2c(nc(/C=C/c3ccc(OC)c(OC)c3)n2C)n(CC)c1=O,viability,[1],107%
same,Potency,[6],inactive
same,Potency,[3],inactive
same,Potency,[4],inactive
same,Potency,[5],inactive
Nc1nc(OC(c2ccc(-c3cccc(F)c3)cc2)C(F)(F)F)cc(-c2ccc(C[C@@H](N)C(=O)O)cc2)n1 (stereo partly specified),viability,[1],100%
same,Potency,[2],inactive
same,Potency,[3],inactive
same,Potency,[4],inactive
same,Potency,[5],inactive
C=CC(=O)N[C@H]1CN(c2nc(Nc3cn(C)nc3OC)c3ncn(C)c3n2)C[C@@H]1F,viability,[1],87.8%
same,Potency,[6],inactive
CCOC(=O)c1ccc(C#Cc2ccc3c(c2)C(C)(C)CCS3)nc1,viability,[1],106%
same,Potency,[2],0.662 µM (active)
same,Potency,[3],inactive
same,Potency,[4],8.33 µM (active)
same,Potency,[5],inactive
C=CC(=O)N[C@H]1CCOC[C@H]1Nc1ncc2cc(-c3c(Cl)c(OC)cc(OC)c3Cl)ccc2n1,viability,[1],104%
same,Potency,[2],18.6 µM (active)
same,Potency,[3],inactive
same,Potency,[5],inactive
O=C(Nc1nccs1)C(c1cc(F)ccc1O)N1Cc2ccccc2C1=O (stereo unspecified),Potency,[1],18.6 µM (active)
same,Potency,[6],16.6 µM (active)
same,Potency,[3],inactive
same,Potency,[4],inactive
same,Potency,[5],inactive
O=C(N[C@@H](c1ccccc1)[C@@H]1CCCCN1)c1cccc(C(F)(F)F)c1Cl,Potency,[1],1.18 µM (active)
same,Potency,[6],18.6 µM (active)
O=c1cc(N2CCOCC2)oc2c(-c3ccc4c(c3)OCCO4)csc12,Potency,[1],3.32 µM (active)
same,Potency,[2],2.09 µM (active)
same,Potency,[3],3.32 µM (active)
same,Potency,[4],5.25 µM (active)
same,Potency,[5],2.95 µM (active)
Cc1cc(-c2ccc(CC(=O)Nc3ccc(-c4cccnc4)cc3)cc2)ccn1,Potency,[1],16.6 µM (active)
same,Potency,[2],13.2 µM (active)
same,Potency,[4],9.34 µM (active)
O=C(O)CCC=CCC[C@@H]1[C@H](N2CCCCC2)[C@@H](O)C[C@@H]1OCc1ccc(-c2ccccc2)cc1,Potency,[1],1.18 µM (active)
same,Potency,[2],inactive
same,Potency,[3],inactive
same,Potency,[4],inactive
same,Potency,[5],inactive
Cc1c(-c2cnccn2)ssc1=S,viability,[1],94.7%
same,Potency,[2],3.72 µM (active)
same,Potency,[3],inactive
same,Potency,[4],inactive
C=CC(=O)Nc1cc(N2CCN(CC)CC2)ccc1Nc1cc(N(C)C(=O)Nc2c(Cl)c(OC)cc(OC)c2Cl)ncn1,viability,[1],112%
same,Potency,[2],20.9 µM (active)
same,Potency,[4],inactive
same,Potency,[5],inactive
CC(/C=C/[C@@H]1C[C@]1(C)c1ccc2c(c1)C(C)(C)CCC2(C)C)=C\C(=O)O,viability,[1],110%
same,Potency,[6],18.6 µM (active)
CC1(C)O[C@@H]2C[C@H]3[C@@H]4CCC5=CC(=O)C=C[C@]5(C)[C@H]4[C@@H](O)C[C@]3(C)[C@]2(C(=O)CO)O1,viability,[1],114%
same,Potency,[2],inactive
same,Potency,[3],inactive
same,Potency,[4],inactive
same,Potency,[5],0.332 µM (active)
CC(C)=CCC/C(C)=C/CC/C(C)=C/CSc1ccccc1C(=O)O,viability,[1],106%
same,Potency,[2],11.8 µM (active)
same,Potency,[3],inactive
same,Potency,[4],inactive
same,Potency,[5],inactive
COc1ccc(C(=O)N2CCN(C(=O)/C=C/c3ccc(Br)cc3)CC2)cc1,viability,[1],111%
same,Potency,[2],11.8 µM (active)
same,Potency,[3],inactive
same,Potency,[4],inactive
same,Potency,[5],inactive
NS(=O)(=O)c1ccc(Cc2c(-c3cccc(-c4ccccc4)c3)nn(-c3nc(C(=O)O)cs3)c2CC2CC2)cc1,viability,[1],106%
same,Potency,[6],inactive
same,Potency,[3],inactive
same,Potency,[4],7.42 µM (active)
CO[C@H]1/C=C/O[C@@]2(C)Oc3c(C)c(O)c4c(O)c(c(/C=N/N5CCN(C)CC5)c(O)c4c3C2=O)NC(=O)/C(C)=C\C=C\[C@H](C)[C@H](O)[C@@H](C)[C@@H](O)[C@@H](C)[C@H](OC(C)=O)[C@@H]1C,viability,[1],90.8%
same,Potency,[3],inactive
same,Potency,[4],inactive
same,Potency,[5],inactive
CC1Oc2cc(cnc2N)-c2c(nn(C)c2C#N)CN(C)C(=O)c2ccc(F)cc21 (stereo unspecified),viability,[1],105%
same,Potency,[3],20.9 µM (active)
CCCCC[C@H](O)C=C[C@H]1[C@H](O)CC(=O)[C@H]1CC=CCCCC(=O)O,Potency,[7],5.9 µM (active)
Cc1cc(O)c(-c2ccc([C@@H](C)CN)cc2)c2c1[nH]c(=O)c1sccc12,Potency,[1],0.372 µM (active)
same,Potency,[6],0.0417 µM (active)
same,Potency,[4],0.0833 µM (active)
CC1(C)SCCN(S(=O)(=O)c2ccc(OCC#CCO)cc2)[C@H]1C(=O)NO,viability,[1],96.5%
same,Potency,[4],inactive
CC(=O)C1CCC2C3CCC4=CC(=O)CCC4(C)C3CCC12C (stereo unspecified),Potency,[1],18.6 µM (active)
same,Potency,[3],inactive
C=CC(=O)Nc1ccc(F)c(-c2ncnc3[nH]cc(C(=O)OCC)c23)c1,viability,[1],83.4%
same,Potency,[3],inactive
same,Potency,[4],inactive
same,Potency,[5],inactive
C[C@]12CC[C@@H]3c4ccc(O)cc4CC[C@H]3[C@@H]1C[C@@H](O)[C@@H]2O,viability,[1],109%
same,Potency,[3],inactive
same,Potency,[4],inactive
O=C1NC(=O)[C@@H](c2cn3c4c(cccc24)CCC3)[C@@H]1c1c[nH]c2ccccc12,Potency,[1],1.32 µM (active)
same,Potency,[6],0.934 µM (active)
same,Potency,[4],0.934 µM (active)
same,Potency,[5],0.934 µM (active)
[2H]C([2H])([2H])C(O)([C@@H](C)/C=C/[C@@H](C)[C@H]1CC[C@H]2/C(=C/C=C3C[C@@H](O)C[C@H](O)C3)CCC[C@]12C)C([2H])([2H])[2H],viability,[1],79.5%
same,Potency,[4],14.8 µM (active)

# — PubChem BioAssay (NCATS)
